Source: PubChem (National Center for Advancing Translational Sciences (NCATS))
Hits are enriched below; roughly 5.8% of the tested compounds scored in any of these assays.
ALOX12 inh – Primary qHTS assay for inhibitors of human arachidonate 12S-lipoxygenase (ALOX12): Round 2 | Polyunsaturated fatty acid lipoxygenase ALOX12 (Homo sapiens), P18054 | purified 12hLO, xylenol orange hydroperoxide absorbance | 1.1% of 580,000 active | Potency, µM (highest dose often 108 µM), usual class: inhibitors
Target sequence (P18054 whole entry, looked up): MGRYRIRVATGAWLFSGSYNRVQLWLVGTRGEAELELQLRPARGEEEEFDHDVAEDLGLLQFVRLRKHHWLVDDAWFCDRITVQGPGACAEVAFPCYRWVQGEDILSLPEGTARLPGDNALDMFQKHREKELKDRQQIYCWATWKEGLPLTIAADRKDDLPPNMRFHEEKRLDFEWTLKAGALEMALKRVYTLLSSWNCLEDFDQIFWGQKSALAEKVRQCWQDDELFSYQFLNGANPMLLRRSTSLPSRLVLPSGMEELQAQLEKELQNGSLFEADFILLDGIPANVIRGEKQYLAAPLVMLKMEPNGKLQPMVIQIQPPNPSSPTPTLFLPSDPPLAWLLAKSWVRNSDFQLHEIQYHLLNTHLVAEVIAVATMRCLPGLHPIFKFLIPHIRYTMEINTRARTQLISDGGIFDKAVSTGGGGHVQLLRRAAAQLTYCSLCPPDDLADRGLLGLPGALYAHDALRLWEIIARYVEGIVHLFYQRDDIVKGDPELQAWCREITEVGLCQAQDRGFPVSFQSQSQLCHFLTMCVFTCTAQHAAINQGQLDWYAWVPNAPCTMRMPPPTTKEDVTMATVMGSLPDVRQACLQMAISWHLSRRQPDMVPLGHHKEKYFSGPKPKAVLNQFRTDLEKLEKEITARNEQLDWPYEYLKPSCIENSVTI
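Hydroperoxide product was detected by ferrous iron/xylenol orange as the 573 to 405 nm absorbance ratio. Arachidonic acid at 40 uM (final) was turned over for 30 min at room temperature by 150 nM human 12hLO, pH 7.0 Hepes buffer, after 15 min compound preincubation.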
SW480 rerep – A quantitative high throughput screen for small molecules that induce DNA re-replication in SW480 colon adenocarcinoma cells; AID 624297, 2012; 1.8% of 340,000 active; SW480 DNA re-replication, Hoechst DNA content imaging, 48 h; Potency, µM (top dose mostly 46.1 µM), most hits filed as activators; also: nearly all actives have a fitted effect of over 55% in size
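Compounds, transferred as 23 nL by pin tool, were incubated with cells for 48 hr; DNA content per nucleus was then quantified by Hoechst staining and fluorescence plate imaging.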
MCF10A rerep – A quantitative high throughput screen for small molecules that induce DNA re-replication in MCF 10a normal breast cells | MCF 10A DNA re-replication, Hoechst nuclear intensity, 48 h | Potency, µM (series often up to 46.1 µM), hits mostly activators | 2.9% of 350,000 active; also: nearly all actives have a fitted effect of over 50% in size
KB-3-1 tox – qHTS assay for MDR1-selective chemotherapeutics: Primary screen using the parental adenocarcinoma cell KB-3-1; AID 1347075, 2019; 1.4% of 400,000 active; KB-3-1 viability, CellTiter-Glo ATP luminescence, 72 h; Potency, µM (titrated, usually from 46.1 µM), hits mostly cytotoxic; also: nearly all actives have a fitted effect of over 60% in size
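Multi-concentration cytotoxicity screen in KB-3-1 cells grown in DMEM lacking phenol red with 10% FBS. After 72 h at 37 °C with compound, ATP-dependent luminescence was recorded.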
KB-V1 MDR tox – qHTS assay for MDR1-selective chemotherapeutics: Primary screen using the drug-selected MDR subline cells KB-V1. KB-V1 MDR cells viability, CellTiter-Glo, 72 h. AID 1347076, 2019. 3.4% of 400,000 active. Potency, µM (top dose mostly 46.1 µM), actives largely listed as cytotoxic; also: nearly all actives have a fitted effect of over 60% in size
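qHTS viability screen in drug-selected KB-V1 MDR cells: 72 h compound treatment at 37 degrees C, ATP luminescence end point.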
PINK1 modulator – A Quantitative High throughput Screen to Identify Chemical Modulators of PINK1 Expression | Potency, µM (doses to about 76.6 µM), hits mostly activators | 0.2% of 410,000 active | PINK1 immunofluorescence, high-content cytometry, 24 h | AID 624263, 2012; active = well fitted activation curve with a large enough effect; inconclusive = small, poorly fitted or top-dose-only effect; cell line not stated here; also: nearly all actives have a fitted effect of over 65% in size
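PINK1 protein level read as immunofluorescence by microplate cytometer in a fixed, stained stable cell line after 24 h exposure to five compound concentrations, with CCCP as control.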
Hits are given with their value; - = inactive; ? = inconclusive; . = no result shown; ! = repeats disagree; [ ] = remark or other dose. Unless noted, calls follow the shape of the dose curve; as a rule, active = well fitted curve in the direction sought with a large enough effect; inconclusive = small, poorly fitted or top-dose-only effect, or another doubt; inactive = no such curve, though single readings can be large; an effect the other way counts as inactive or inconclusive.

SMILES | ALOX12 inh | SW480 rerep | MCF10A rerep | KB-3-1 tox | KB-V1 MDR tox | PINK1 modulator
Brc1ccc(/C=N/Nc2ccccc2)cc1 | 45µM | ? | ? | ? | - | -
CCC(C)(C)C1CCc2c(sc(N)c2C#N)C1 (stereo unspecified) | 28.2µM | . | . | . | . | .
CCCc1nc2ccccc2c(C(=O)OCC(=O)N2CCc3ccccc32)c1CC | - | - | 20.6µM | ? | 6.51µM | -
COc1ccc(NS(=O)(=O)c2ccc(NC(C)=O)cc2)c(OC)c1 | - | ? | ? | - | - | -
COc1ccc(-c2cc(CNC(=O)CN(C)Cc3ccccc3)on2)cc1 | - | - | - | - | 2.59µM | -
CN(CCOc1ccc(F)cc1)C(=O)c1cc2ccccc2oc1=O | - | . | . | . | . | .
COc1ccc(-c2cc3ccccc3oc2=O)cc1NC(=O)c1ccc([N+](=O)[O-])o1 | - | 9.2µM | 7.3µM | ? | ? | -
CC(C)Oc1ccc(C(=O)CCN2CCCCC2)cc1 | - | ? | 23µM | - | - | -
O=C(CC[C@H]1O[C@@H](n2ccc(=O)[nH]c2=O)[C@H](O)[C@@H]1O)N[C@H](Cc1ccccc1)C(=O)NCC1CCCCC1 | - | . | . | - | - | -
CC(=O)c1ccc(Nc2cc(C)nc3c(C)cc(C)cc23)cc1 | - | 2.6µM | ? | ? | ? | -
O=[N+]([O-])c1ccc(Cl)cc1N1CCCC1 | - | - | - | - | - | -
COc1ccc2[nH]c3c(c2c1)CCNC3c1ccc([N+](=O)[O-])o1 (stereo unspecified) | - | - | - | - | - | -
Cc1ccc(C(=O)N/N=C/C(C)c2ccccc2)c(C)c1 (stereo unspecified) | - | . | . | . | . | .
CCOC(=O)c1cc2cc(C(=O)NC(C)CC)ccc2[nH]1 (stereo unspecified) | - | . | . | . | . | .
Clc1ccc(C2=C3CCCCn4c(-c5ccccc5)c[n+](c43)C2)cc1 | - | - | ? | ? | - | 16µM
COC(=O)c1cc(C(=O)N2CCN(c3ccccc3OC)CC2)cc([N+](=O)[O-])c1 | - | 2.1µM | 1.2µM | 1.2µM | 1.3µM | -
COC(=O)CNC(=O)C12CC3CC(C1)CC(c1ccccc1)(C3)C2 | - | . | . | . | . | .
CC(C)C[C@H](N)c1nnc(SCc2ccc(Cl)cc2)o1 | - | - | - | - | - | -
COc1ccc(S(=O)(=O)N2CCOCC2)cc1NC(=O)CN1CCC(Cc2ccccc2)CC1 | - | ? | ? | - | 12µM | -
Cc1nc(C(F)(F)F)ccc1C(=O)N1CCC1(C)C(=O)NS(=O)(=O)c1cccc(Cl)c1 (stereo unspecified) | ? | . | . | - | - | -
O=C(N/N=C/c1ccc(Sc2nc3ccccc3[nH]2)o1)c1ccncc1 | - | - | - | - | - | -
Nc1nccnc1C(=O)NCCOc1ccccc1 | - | . | . | . | . | .
COc1ccccc1-n1c(SCC(=O)Nc2ccc3c(c2)OCO3)nc2c(c1=O)SCC2 | - | - | - | - | 7.3µM | -
O=C(O)c1ccc(N=NNc2cccc([N+](=O)[O-])c2)cc1 | - | - | - | - | - | -
Cc1nnc(SCC(=O)Nc2nc(-c3ccccc3)cs2)n1N | - | - | - | - | - | -
SMILES | ALOX12 inh | SW480 rerep | MCF10A rerep | KB-3-1 tox | KB-V1 MDR tox | PINK1 modulator
O=C(Nc1ccccc1N1CCOCC1)c1ccc2ccccc2c1 | - | - | - | - | - | -
NC(=O)C1CN(CC(=O)Nc2ccccc2Cl)c2ccccc2O1 (stereo unspecified) | - | . | . | . | . | .
N#CC(C(=O)NCc1ccccc1)c1nc2ccccc2nc1N1CCN(CCc2ccccc2)CC1 (stereo unspecified) | - | . | . | . | . | .
O=C(/C=C/c1ccccc1)CCN1CCCCC1 | ? | 2.91µM | 6.51µM | ? | 25.9µM | -
O=C(Nc1nc2c(F)cccc2s1)c1ccco1 | - | - | - | ? | - | -
C=CCN1CCN(C(=O)CCC[C@H]2NC[C@@H]3C[C@H]2CN(Cc2ccccc2)C3)CC1 | 5.6µM | . | . | . | . | .
COc1cccc(Nc2ncccc2C(=O)Nc2ccccc2)c1 | - | ? | 23.1µM | - | - | -
O=S(=O)(NC(c1cccs1)C(Cl)(Cl)Cl)c1ccccc1 (stereo unspecified) | - | . | . | . | . | .
CCOc1ccc(-c2cc(C(=O)N3CCN(c4cc(Cl)ccc4C)CC3)c3ccccc3n2)cc1 | - | . | . | - | ? | -
COc1ccc2[nH]c(C(=O)NCC(=O)N3CCCCCCNC(=O)CC3c3ccccc3)cc2c1 (stereo unspecified) | - | . | . | . | . | .
N=C1SCC(=O)N1c1ncc(Cc2cccc(Cl)c2)s1 | - | ? | 12µM | - | ? | -
O=C1OC(/C(=C\Nc2cc(Cl)ccc2O)[N+](=O)[O-])c2ccccc21 (stereo unspecified) | ? | ? | 15µM | - | - | -
CN(C)C(=O)COc1ccc2ccc(=O)oc2c1 | - | - | - | - | - | -
CCOC(=O)c1c(C)[nH]c(C)c1S(=O)(=O)N1CCC(C(=O)N2CCN(c3cc(C)ccc3C)CC2)CC1 | - | . | . | 16µM | - | -
Cc1ccc(/C=C/c2ccc(=O)n(Cc3ccccc3Cl)n2)cc1 | - | - | ? | ? | 20.6µM | -
O=C(Nc1ccccc1)C1C2CCC3C(CCC21)C3(Cl)Cl (stereo unspecified) | - | - | - | - | - | -
CN1CCc2c(OCC(=O)NC3CCCCC3)cccc2C1=O | - | - | - | - | - | -
CN(CC(=O)Nc1ccc(S(=O)(=O)N2CCCC2)cc1)Cc1ccc(Cl)cc1Cl | - | . | - | - | 13µM | -
COc1ccccc1CNC(=O)Cc1csc(NC(=O)Nc2ccccc2OC)n1 | - | - | ? | - | ? | -
CCOc1nc(-c2ccc(OC)cc2)ccc1-c1noc(C)n1 | - | ? | ? | ? | ? | -
COC(=O)Nc1nc(-c2ccccc2)c(C(=O)c2ccccc2)s1 | - | 0.411µM | 0.231µM | 0.164µM | ? | -
O=C(N[C@@H]1CN(c2ncccn2)C[C@H]1CO)c1ccc2c(c1)OCO2 | - | . | . | . | . | .
O=C(Cn1cnc2c(nnn2Cc2ccc(F)cc2)c1=O)N1CCN(c2ccccc2)CC1 | - | - | - | - | 9.2µM | -
CC(C)C(=O)N[C@H]1CCC2C3CC=C4C[C@@H](O)CC[C@]4(C)C3CC[C@@]21C (stereo partly specified) | - | - | - | - | - | -
Cc1c(/C=N/NC(=O)c2ccccc2O)c2ccccn2c1C(=O)c1ccc(F)cc1 | - | - | 6.5µM | ? | ? | 28µM
